Test results as given in PubChem BioAssay (NCATS).
A number with no mark means an inactive call. Results filed as inconclusive are left out. Active and inactive are the calls of the source. Unless noted, calls follow the shape of the dose curve; as a rule, active = well fitted curve in the direction sought with a large enough effect; inconclusive = small, poorly fitted or top-dose-only effect, or another doubt; inactive = no such curve, though single readings can be large; an effect the other way counts as inactive or inconclusive.

What was measured:
[1] = target: Lysosomal acid glucosylceramidase (Homo sapiens) (UniProt P04062); assay: Glucocerebrosidase-p2 (AID 348; in the data active = potency below about 10 µM; also: potency is read from the fitted curve at half-maximal effect); conditions: purified GBA, blue fluorogenic substrate, 40 min
Lysosomal acid glucosylceramidase (Homo sapiens), sequence (P04062 whole entry, looked up): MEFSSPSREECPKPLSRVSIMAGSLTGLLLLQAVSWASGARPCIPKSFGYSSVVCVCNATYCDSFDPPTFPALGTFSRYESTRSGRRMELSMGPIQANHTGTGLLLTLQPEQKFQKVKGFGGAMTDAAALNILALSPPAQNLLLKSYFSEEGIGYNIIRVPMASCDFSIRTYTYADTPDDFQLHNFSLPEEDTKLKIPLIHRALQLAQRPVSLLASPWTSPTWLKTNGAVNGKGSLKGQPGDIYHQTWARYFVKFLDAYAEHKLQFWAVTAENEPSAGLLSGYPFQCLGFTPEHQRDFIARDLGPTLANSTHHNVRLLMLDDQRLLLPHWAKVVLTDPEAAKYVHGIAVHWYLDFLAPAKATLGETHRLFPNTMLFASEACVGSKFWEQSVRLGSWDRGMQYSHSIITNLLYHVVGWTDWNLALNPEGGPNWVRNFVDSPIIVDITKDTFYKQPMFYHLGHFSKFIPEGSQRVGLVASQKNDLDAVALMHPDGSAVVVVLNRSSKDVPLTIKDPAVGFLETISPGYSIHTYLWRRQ
Summary of the method: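 Compounds titrated from 0.6 nM upwards against 0.2 nM enzyme in pH 5.9 citric acid/KH2PO4, taurocholate, tween-20; blue fluorogenic substrate 80 uM, 40 min room temperature, stopped and read Ex 365/Em 440 for AC50.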

[2] = AP1 Signaling Pathway (AID 357; active = well fitted curve in either direction with a large enough effect, not every such curve was filed as active; also: % is scaled to controls: 0 for no effect and ±100 for the full control effect); conditions: ME-180 AP-1-bla reporter, EGF-induced, beta-lactamase ratio, 5 h; at 7.69 µM (top of the series) unless noted
Summary of the method: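 ME-180 cells with beta-lactamase reporter under AP-1 response element, stimulated with EC50 EGF; compounds tested in titration series, 5 h at 37 °C. CCF4 substrate added 2.5 h at room temperature; 460/530 nm emission ratio gave %activity and AC50.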

[3] = target: Cytochrome P450 1A2 (Homo sapiens) (UniProt P05177); assay: p450-cyp1a2 (AID 410; calls by dose curve; also: potency is read from the fitted curve at half-maximal effect); conditions: recombinant CYP1A2, luciferin-ME demethylation, luminescence; series mostly up to 57 µM
Cytochrome P450 1A2 (Homo sapiens), sequence (P05177 whole entry, looked up): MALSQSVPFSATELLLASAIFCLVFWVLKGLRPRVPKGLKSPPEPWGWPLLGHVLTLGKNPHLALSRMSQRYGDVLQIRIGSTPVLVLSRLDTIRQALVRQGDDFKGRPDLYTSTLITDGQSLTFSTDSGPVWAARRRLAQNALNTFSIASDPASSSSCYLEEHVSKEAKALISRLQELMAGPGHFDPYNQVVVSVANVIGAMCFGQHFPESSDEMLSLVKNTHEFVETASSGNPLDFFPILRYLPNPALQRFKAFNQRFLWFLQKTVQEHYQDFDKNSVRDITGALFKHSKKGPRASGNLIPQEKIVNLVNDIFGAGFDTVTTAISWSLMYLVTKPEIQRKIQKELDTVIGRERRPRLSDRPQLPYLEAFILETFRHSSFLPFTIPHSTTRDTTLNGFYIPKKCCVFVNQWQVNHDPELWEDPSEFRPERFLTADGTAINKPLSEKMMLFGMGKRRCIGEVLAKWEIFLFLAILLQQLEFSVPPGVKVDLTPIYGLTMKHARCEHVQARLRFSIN
Summary of the method: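 Inhibition was calculated relative to 57 uM furafylline (full inhibition). The reaction used human CYP1A2 at 20nM with Luciferin-ME at its Km, 100uM, driven by an NADPH-regenerating system for 60 min at room temperature.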

[4] = NFAT Signaling Pathway (AID 444; active = well fitted curve in either direction with a large enough effect, not every such curve was filed as active;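 also: carbachol stimulus at about its EC50 of 1 µM final; % is scaled to controls: 0 for no effect and ±100 for the full control effect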); conditions: Jurkat NFAT-bla M1, carbachol, beta-lactamase ratio, 5 h; at 7.69 µM (top of the series) unless noted
Summary of the method: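 Read-out: CCF4 FRET ratio (460 nm/530 nm) after 1 h RT dye loading, used for %activity and AC50 from titration series. Cells: Jurkat NFAT-β-lactamase/M1 line, treated with compound plus 1 uM carbachol for 5 h, 37 °C.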

[5] = Stat Signaling Pathway (AID 446; active = well fitted curve in either direction with a large enough effect, not every such curve was filed as active;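 also: ME-180 cervical cancer cells given 40 pM IL-6 alongside compound; SIE-controlled beta-lactamase reporter measured as 460/530 nm FRET emission ratio; % is scaled to controls: 0 for no effect and ±100 for the full control effect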); conditions: ME-180 SIE beta-lactamase reporter, IL-6 stimulated, 5 h; at 7.69 µM (top of the series) unless noted
Summary of the method: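 ME-180 SIE-bla cells; overnight plating; cpd + IL-6 40 pM, 5 h, 37 C; LiveBLAzer 2.5 h RT; 460/530 nm emission ratio. Normalized to 300 pM IL-6 and 125 nM JAK inhibitor controls.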

[6] = target: Glucocorticoid receptor (Homo sapiens) (UniProt P04150); assay: GR-GFP Redistribution (AID 450;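 active = compounds whose dose series gives a full or clear partial fitted curve of increased nuclear translocation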; also: potency is read from the fitted curve at half-maximal effect); conditions: U2OS GR-GFP nuclear translocation, laser cytometry, 2 h
Glucocorticoid receptor (Homo sapiens), sequence (P04150 whole entry, looked up, the tested form may be a part): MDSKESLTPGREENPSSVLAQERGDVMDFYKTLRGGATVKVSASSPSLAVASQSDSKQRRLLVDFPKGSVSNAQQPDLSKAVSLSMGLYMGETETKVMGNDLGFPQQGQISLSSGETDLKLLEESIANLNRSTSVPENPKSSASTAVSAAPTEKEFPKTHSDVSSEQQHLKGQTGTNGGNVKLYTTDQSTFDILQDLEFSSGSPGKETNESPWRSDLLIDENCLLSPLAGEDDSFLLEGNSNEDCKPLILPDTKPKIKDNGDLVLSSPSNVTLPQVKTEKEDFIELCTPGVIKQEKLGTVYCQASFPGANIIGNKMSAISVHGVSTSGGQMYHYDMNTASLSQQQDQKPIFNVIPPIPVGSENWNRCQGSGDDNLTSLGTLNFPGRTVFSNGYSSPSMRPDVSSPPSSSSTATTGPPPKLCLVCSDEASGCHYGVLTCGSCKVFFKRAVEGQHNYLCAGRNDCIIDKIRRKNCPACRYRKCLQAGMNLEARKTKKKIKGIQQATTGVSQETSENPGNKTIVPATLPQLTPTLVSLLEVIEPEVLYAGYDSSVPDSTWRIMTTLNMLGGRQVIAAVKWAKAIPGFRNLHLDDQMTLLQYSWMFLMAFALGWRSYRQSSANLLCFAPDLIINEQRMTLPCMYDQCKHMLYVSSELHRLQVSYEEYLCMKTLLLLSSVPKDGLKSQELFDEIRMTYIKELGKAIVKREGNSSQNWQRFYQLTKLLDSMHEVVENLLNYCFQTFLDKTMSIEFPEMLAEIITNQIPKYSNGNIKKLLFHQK

[7] = target: Glucocorticoid receptor (Homo sapiens) (UniProt P04150); assay: GR-EFC Redistribution (AID 451; calls by dose curve; also: potency is read from the fitted curve at half-maximal effect); conditions: CHO-K1 GR-EFC translocation, beta-gal luminescence, 2 h
Summary of the method: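 Translocation of GR-ED fusion to nuclear EA restores b-gal, read by luminescence after 1 h room-temperature detection. Engineered CHO-K1 biosensor cells, 1,000/well, exposed 2 h at 37 C to titrations up to 46 uM final.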

[8] = target: Mitogen-activated protein kinase 10 (Mus musculus) (UniProt Q61831); assay: JNK3 AlphaScreen Assay (AID 530; active = well fitted curve in either direction with a large enough effect, not every such curve was filed as active;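 also: kinase came from lysate of stimulated human HepG2 cells; signal reports phosphorylation of biotinylated GST-cJun 1-79 at Ser73 with 10 µM ATP; % is scaled to controls: 0 for no effect and ±100 for the full control effect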); conditions: JNK3 lysate, c-Jun phosphorylation; series mostly up to 57.1 µM
Summary of the method: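 Room-temperature AlphaScreen kinase assay; pre-activated HepG2 lysate as JNK3 source, biotin-GST-cJun(1-79) substrate, 10 uM ATP, compound 15 min preincubation.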

[9] = target: 3',5'-cyclic-AMP phosphodiesterase 4B (Homo sapiens) (UniProt Q07343); assay: qHTS Assay for Inhibitors of PDE-IV (AID 607; active = well fitted activation curve with a large enough effect in the main read-out, with a control signal flat, not every such curve was filed as active; also: % of control where 0% means no effect); conditions: HEK293 ACTOne CNG channel cells, membrane potential fluorescence; series mostly up to 22.9 µM
3',5'-cyclic-AMP phosphodiesterase 4B (Homo sapiens), sequence (Q07343 whole entry, looked up): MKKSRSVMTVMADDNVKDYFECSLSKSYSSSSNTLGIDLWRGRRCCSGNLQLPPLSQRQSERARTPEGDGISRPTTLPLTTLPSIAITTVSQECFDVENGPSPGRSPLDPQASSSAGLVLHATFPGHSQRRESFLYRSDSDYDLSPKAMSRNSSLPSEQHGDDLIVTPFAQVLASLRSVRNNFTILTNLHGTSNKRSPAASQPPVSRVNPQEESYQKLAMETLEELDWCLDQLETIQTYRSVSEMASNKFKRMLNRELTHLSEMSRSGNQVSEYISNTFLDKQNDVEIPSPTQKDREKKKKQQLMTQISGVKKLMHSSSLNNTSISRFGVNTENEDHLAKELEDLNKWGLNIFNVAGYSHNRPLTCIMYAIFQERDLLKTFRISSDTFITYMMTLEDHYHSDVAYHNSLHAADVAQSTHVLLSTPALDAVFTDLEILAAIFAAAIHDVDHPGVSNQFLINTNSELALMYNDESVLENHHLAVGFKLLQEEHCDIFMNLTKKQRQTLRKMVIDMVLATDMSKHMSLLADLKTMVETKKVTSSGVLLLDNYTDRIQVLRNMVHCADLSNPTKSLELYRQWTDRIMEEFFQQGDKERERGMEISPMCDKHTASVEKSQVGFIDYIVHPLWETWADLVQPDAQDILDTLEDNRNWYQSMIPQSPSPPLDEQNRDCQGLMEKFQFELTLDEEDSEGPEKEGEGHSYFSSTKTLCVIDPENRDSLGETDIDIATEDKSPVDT
Summary of the method: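 ACTOne HEK293 cells carry a modified cAMP-gated CNG channel and express endogenous PDE4; plated 1000 cells/well, compounds up to 22.9 uM final. Membrane-potential dye fluorescence (ex 535/em 590) was read; parental cells received 10 uM forskolin + 100 uM RO 20-1724.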

[10] = target: Cytochrome P450 2C9 (Homo sapiens) (UniProt P11712); assay: qHTS Assay for Inhibitors and Substrates of Cytochrome P450 2C9 (AID 883); conditions: recombinant CYP2C9, luciferin-H luminescence, 60 min; series mostly up to 57.1 µM; also: potency is read from the fitted curve at half-maximal effect; nearly all actives have a fitted effect of over 60% in size
Summary of the method: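 Turnover of Luciferin-H (100uM, KM) by 10nM human CYP2C9 was measured over 60 min at 37C with NADPH regeneration; inhibitors and some substrates reduce luminescence. Data normalized to sulphaphenazole 57uM.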

[11] = target: Cytochrome P450 3A4 (Homo sapiens) (UniProt P08684); assay: qHTS Assay for Inhibitors and Substrates of Cytochrome P450 3A4 (AID 884); conditions: recombinant CYP3A4, Luciferin-PPXE luminescence; series mostly up to 57.1 µM; also: potency is read from the fitted curve at half-maximal effect; nearly all actives have a fitted effect of over 50% in size
Cytochrome P450 3A4 (Homo sapiens), sequence (P08684 whole entry, looked up): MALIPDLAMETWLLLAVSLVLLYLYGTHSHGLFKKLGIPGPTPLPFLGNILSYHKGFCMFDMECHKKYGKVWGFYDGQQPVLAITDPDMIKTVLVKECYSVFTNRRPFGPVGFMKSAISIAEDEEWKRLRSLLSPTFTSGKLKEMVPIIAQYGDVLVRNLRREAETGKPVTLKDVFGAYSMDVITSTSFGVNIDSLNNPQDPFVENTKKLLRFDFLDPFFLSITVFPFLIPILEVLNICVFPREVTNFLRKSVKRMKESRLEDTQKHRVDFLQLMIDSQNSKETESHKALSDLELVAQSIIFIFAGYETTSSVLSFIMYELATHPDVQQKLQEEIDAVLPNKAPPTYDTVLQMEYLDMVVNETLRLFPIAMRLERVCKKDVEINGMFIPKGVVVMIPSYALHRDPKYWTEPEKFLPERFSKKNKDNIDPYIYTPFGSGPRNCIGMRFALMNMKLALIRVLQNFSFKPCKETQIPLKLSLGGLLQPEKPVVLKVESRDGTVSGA
Summary of the method: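 20 nM human CYP3A4 with 25 uM Luciferin-PPXE (at KM) in 200 mM KPO4, preincubated 10 min with compound; NADPH regeneration started a 60 min RT reaction. Luciferin detected by luminescence, normalized to 57 uM ketoconazole as full inhibition.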

[12] = target: Cytochrome P450 3A4 (Homo sapiens) (UniProt P08684); assay: qHTS Assay for Activators of Cytochrome P450 3A4 (AID 885); conditions: recombinant CYP3A4, Luciferin-PPXE luminescence, 60 min; series mostly up to 57.1 µM; also: nearly all actives have a fitted effect of over 65% in size
Summary of the method: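 20nM CYP3A4 + 25uM Luciferin-PPXE (=KM), 200mM KPO4; cpd 10 min RT; NADPH regen, 60 min RT; stop w/ detection buffer, 20 min; luminescence. Normalized to 57 uM ketoconazole.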

[13] = target: Cytochrome P450 2D6 (Homo sapiens) (UniProt P10635); assay: qHTS Assay for Inhibitors and Substrates of Cytochrome P450 2D6 (AID 891); conditions: recombinant CYP2D6, luciferin-ME EGE luminescence; series mostly up to 57.1 µM; also: potency is read from the fitted curve at half-maximal effect; nearly all actives have a fitted effect of over 60% in size
Cytochrome P450 2D6 (Homo sapiens), sequence (P10635 whole entry, looked up): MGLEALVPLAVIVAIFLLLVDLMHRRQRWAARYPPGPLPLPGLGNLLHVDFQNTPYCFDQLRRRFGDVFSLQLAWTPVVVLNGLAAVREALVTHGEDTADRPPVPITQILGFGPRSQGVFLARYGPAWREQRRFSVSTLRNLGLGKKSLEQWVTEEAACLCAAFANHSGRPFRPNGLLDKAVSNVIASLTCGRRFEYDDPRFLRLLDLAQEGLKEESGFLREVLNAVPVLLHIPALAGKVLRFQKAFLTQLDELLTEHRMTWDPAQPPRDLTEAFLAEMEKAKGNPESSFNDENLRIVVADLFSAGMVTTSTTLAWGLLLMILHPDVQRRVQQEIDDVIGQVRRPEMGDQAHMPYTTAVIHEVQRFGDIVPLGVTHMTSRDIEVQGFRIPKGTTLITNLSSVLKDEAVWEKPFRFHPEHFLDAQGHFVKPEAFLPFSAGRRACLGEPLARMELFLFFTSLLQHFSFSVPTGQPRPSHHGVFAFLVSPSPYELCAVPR
Summary of the method: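 Human CYP2D6 (5 nM) with 30 uM Luciferin-ME EGE (at Km) in 100 mM KPO4, compound preincubated 10 min, then NADPH regeneration system for 60 min at room temperature. Luciferin read by luminescence; normalized to 1.43 uM quinidine.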

[14] = Confirmation and Secondary Assay for Modulators of Hemoglobin Beta Chain Splicing at IVS2 654 locus (AID 910); conditions: HeLa EGFP-654 splicing reporter, GFP fluorescence, 48 h; series mostly up to 38.3 µM;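 also: HeLa cells stably carrying EGFP split by mutant beta-globin IVS2-654 intron; per-well total GFP intensity by laser scanning cytometry after 2-day treatment; % of control where 0% means no effect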
Summary of the method: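 Readout: per-well total peak green fluorescence (488 nm ex, 500–520 nm em) from objects 5–250 µm, reflecting correct splicing of an EGFP-654 reporter. Compounds were applied for 2 days at 37 °C to overnight-plated HeLa EGFP-654 cells; controls were DMSO and 500 nM IVS2-654 PNA.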

[15] = Confirmation and Secondary Assay for Modulators of Hemoglobin Beta Chain Splicing at IVS2 705 locus (AID 930); conditions: HeLa EGFP-705 splicing reporter, GFP fluorescence, 48 h; series mostly up to 38.3 µM;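 also: HeLa cells stably expressing the EGFP-705 splicing reporter; % of control where 0% means no effect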
Summary of the method: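 Restored EGFP fluorescence after 2-day compound exposure reports splicing correction in IVS2-705 EGFP reporter HeLa cells; positive control was 500 nM splice-blocking PNA oligo. Signal measured as well total peak GFP intensity (488 nm excitation).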

[16] = target: Ubiquitin carboxyl-terminal hydrolase 1 (Homo sapiens) (UniProt O94782); assay: Inhibitors of USP1/UAF1: Pilot qHTS (AID 504865); conditions: purified USP1/UAF1, Ub-rhodamine cleavage fluorescence; series mostly up to 54.9 µM;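 also: rhodamine fluorescence freed from ubiquitin-rhodamine substrate followed over time; top concentration of the series differs between compounds; % is scaled to controls: 0 for no effect and ±100 for the full control effect; nearly all actives have a fitted effect of over 35% in size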
Ubiquitin carboxyl-terminal hydrolase 1 (Homo sapiens), sequence (O94782 whole entry, looked up): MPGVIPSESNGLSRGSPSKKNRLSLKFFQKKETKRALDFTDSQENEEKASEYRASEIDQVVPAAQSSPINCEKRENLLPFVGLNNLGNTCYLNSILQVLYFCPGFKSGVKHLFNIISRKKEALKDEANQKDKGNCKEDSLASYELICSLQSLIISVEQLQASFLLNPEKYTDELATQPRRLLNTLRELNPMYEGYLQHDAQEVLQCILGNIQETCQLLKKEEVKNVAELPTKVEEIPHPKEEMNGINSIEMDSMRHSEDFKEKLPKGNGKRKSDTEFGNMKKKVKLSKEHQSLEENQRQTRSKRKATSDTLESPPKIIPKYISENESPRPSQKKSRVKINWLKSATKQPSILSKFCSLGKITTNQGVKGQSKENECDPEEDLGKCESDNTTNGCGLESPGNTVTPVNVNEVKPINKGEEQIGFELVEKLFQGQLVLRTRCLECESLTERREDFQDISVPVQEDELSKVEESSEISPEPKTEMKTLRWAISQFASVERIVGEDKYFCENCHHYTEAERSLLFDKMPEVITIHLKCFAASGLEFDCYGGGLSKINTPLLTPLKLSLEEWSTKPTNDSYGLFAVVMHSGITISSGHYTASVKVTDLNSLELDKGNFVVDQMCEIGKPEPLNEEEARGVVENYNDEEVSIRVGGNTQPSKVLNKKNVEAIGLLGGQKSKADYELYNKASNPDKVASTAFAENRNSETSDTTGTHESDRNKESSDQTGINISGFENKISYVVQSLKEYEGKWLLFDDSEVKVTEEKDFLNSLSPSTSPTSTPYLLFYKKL
Summary of the method: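 Enzyme-free wells gave the negative control, while test wells held 1nM USP1/UAF1 preincubated with compound for 15 min at room temperature. Ub-Rho at 150nM final started the reaction, and fluorescence at 480/540 nm was recorded kinetically.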

[17] = Primary qHTS for small molecule stabilizers of the endoplasmic reticulum resident proteome: Secreted ER Calcium Modulated Protein (SERCaMP) assay (AID 1508630); conditions: SH-SY5Y GLuc-SERCaMP (Gaussia luciferase released on ER calcium loss) secretion, thapsigargin, luminescence; series mostly up to 38.4 µM; also: % is scaled to controls: 0 for no effect and ±100 for the full control effect
Summary of the method: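 GLuc-SERCaMP-expressing SH-SY5Y cells, pretreated 16 h with compound, are challenged with thapsigargin to empty ER calcium stores; after 4 h, coelenterazine is added directly to the medium and luminescence is imaged.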

[18] = target: Cytochrome P450 2C19 (Homo sapiens) (UniProt P33261); assay: qHTS Assay for Inhibitors and Substrates of Cytochrome P450 2C19 (AID 899); conditions: recombinant CYP2C19, luciferin-H EGE luminescence; series mostly up to 57.1 µM; also: potency is read from the fitted curve at half-maximal effect; nearly all actives have a fitted effect of over 60% in size
Cytochrome P450 2C19 (Homo sapiens), sequence (P33261 whole entry, looked up): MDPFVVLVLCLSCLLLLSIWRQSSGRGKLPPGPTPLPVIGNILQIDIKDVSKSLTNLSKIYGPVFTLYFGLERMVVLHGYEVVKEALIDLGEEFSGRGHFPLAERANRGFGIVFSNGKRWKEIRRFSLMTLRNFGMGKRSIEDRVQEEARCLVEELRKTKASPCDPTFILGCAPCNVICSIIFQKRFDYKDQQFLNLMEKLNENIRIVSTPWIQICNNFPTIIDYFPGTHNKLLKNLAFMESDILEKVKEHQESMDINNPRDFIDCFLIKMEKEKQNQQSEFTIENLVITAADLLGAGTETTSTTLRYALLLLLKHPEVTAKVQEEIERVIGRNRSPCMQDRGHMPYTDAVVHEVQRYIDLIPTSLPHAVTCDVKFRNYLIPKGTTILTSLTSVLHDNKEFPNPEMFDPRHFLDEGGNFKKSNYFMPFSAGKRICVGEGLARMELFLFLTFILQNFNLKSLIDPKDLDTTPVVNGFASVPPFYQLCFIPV
Summary of the method: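 Reactions contain 5nM enzyme, 10uM Luciferin-H EGE (KM) and 50mM KPO4; compound preincubates 10 min at 37C, NADPH regeneration starts turnover for 60 min. Luminescence after detection reagent gives activity.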

[19] = target: Dual specificity protein kinase CLK4 (Homo sapiens) (UniProt Q9HAZ1); assay: qHTS Assay for Inhibitors of CDC-like Kinase 4 (ADP-FP Assay) (AID 1795); conditions: Transcreener ADP fluorescence polarization; series mostly up to 50 µM;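 also: recombinant human CLK4 phosphorylating RS repeat peptide at 1 µM ATP; % is scaled to controls: 0 for no effect and ±100 for the full control effect; nearly all actives have a fitted effect of over 60% in size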
Summary of the method: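 Kinase activity was followed as ADP output, converted from fluorescence polarization with a calibration curve. Reactions ran one hour at low ATP (1 uM) with RS peptide substrate.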

Row | Compound | Potency [1] | activity change, negative = inhibition [2] [%] | Potency [3] | activity change, negative = inhibition [4] [%] | activity, negative = inhibition [5] [%] | Potency [6] [µM] | Potency [7] [µM] | Potency [8] | Potency [9] | Potency [10] | Potency [11] | Potency [12] | Potency [13] | Potency [14] | outcome [15] | Potency [16] | outcome [17] | Potency [18] | Potency [19]
1 | COc1cccc(-c2cncnc2NCCc2cnc[nH]2)c1 | > 11.4 µM | -20.9 | 0.398 µM (active) | -4.17 | -17 | > 46 | > 46 | inactive | inactive | 0.251 µM (active) | 0.631 µM (active) | inactive | 7.94 µM (active) | inactive | inactive | inactive | inactive | – | –
2 | c1ncc(-c2ccc3c(c2)OCO3)c(NCCc2cnc[nH]2)n1 | > 11.4 µM | -17.2 | 0.398 µM (active) | 1.1 | -11.2 | > 46 | > 46 | inactive | inactive | – | 0.794 µM (active) | inactive | 2.51 µM (active) | inactive | – | inactive | inactive | 0.0398 µM (active) | –
3 | NC[C@@H]1O[C@H](O[C@H]2[C@H](O)[C@H](O[C@H]3[C@@H](O)[C@H](N)C[C@H](N)[C@H]3O[C@H]3O[C@H](CN)[C@H](O)[C@H](O)[C@H]3N)O[C@@H]2CO)[C@@H](N)[C@@H](O)[C@@H]1O | – | – | – | – | – | – | – | – | – | – | – | – | – | – | – | – | inactive | – | –
4 | CN(C)C(=O)c1ccc(-c2nccc(NCc3cccnc3)n2)cc1 | > 11.4 µM | -3.36 | 15.8 µM (active) | 3.73 | 2.62 | > 46 | > 46 | inactive | inactive | – | – | inactive | – | inactive | inactive | inactive | inactive | – | –
5 | COc1cccc(-c2nc(NCc3cnc(C)cn3)c3ccccc3n2)c1 | > 11.4 µM | -17.2 | 0.398 µM (active) | 20.9 | -10.4 | > 46 | > 46 | inactive | – | – | 2.51 µM (active) | inactive | – | inactive | inactive | inactive | inactive | – | –
6 | FC(F)(F)c1ccccc1-c1cncnc1NCCc1cnc[nH]1 | > 11.4 µM | -1.69 | 6.31 µM (active) | -20 | -1.23 | > 46 | > 46 | inactive | inactive | – | – | – | – | inactive | inactive | inactive | inactive | – | –
7 | CC(=O)NCCNc1nc(-c2c(C)noc2C)nc2ccccc12 | – | 5.25 | 1.58 µM (active) | 6.76 | 1.96 | > 46 | > 46 | inactive | inactive | – | – | inactive | – | – | – | inactive | inactive | – | inactive
8 | Fc1ccc(Nc2nc(-c3ccoc3)nc3ccccc23)cc1 | 7.43 µM (active) | 11.4 | 0.316 µM (active) | -21.4 | 4.98 | > 46 | > 46 | inactive | – | – | 3.98 µM (active) | inactive | – | – | – | inactive | inactive | – | –
9 | COCCNc1ccnc(-c2c(C)noc2C)n1 | > 11.4 µM | 3.45 | 2.51 µM (active) | 9 | 5.3 | > 46 | > 46 | inactive | inactive | – | – | inactive | – | – | inactive | inactive | inactive | – | –
10 | O=c1c(CCc2ccccc2)nc2cnc(N3CCOCC3)nc2n1Cc1ccc(F)cc1 | > 11.4 µM | -10.7 | 10 µM (active) | -2.42 | 17.6 | > 9.22 | > 46 | inactive | – | – | – | – | – | – | – | – | inactive | – | –
11 | c1ccc(Nc2ncncc2-c2ccc3c(c2)OCO3)cc1 | > 11.4 µM | -19.3 | 0.316 µM (active) | 9.45 | -14.2 | > 46 | > 46 | inactive | – | – | 0.794 µM (active) | inactive | – | – | – | inactive | inactive | 0.251 µM (active) | –
12 | CN(Cc1ccco1)c1ccnc(-c2ccoc2)n1 | > 11.4 µM | 12 | 12.6 µM (active) | -2.04 | -14.2 | > 46 | > 46 | inactive | inactive | – | – | – | – | – | – | inactive | inactive | – | –
